For 16 compounds, AC50 and outcome results are on record in PubChem BioAssay (EPA / NIEHS).

Inconclusive results are not listed. Activity calls are given as the source filed them. The calls were made as follows: active = hit-call score of the fitted dose curve at least 0.9, where 1 is the maximum; inconclusive = response in the unintended direction; inactive = score below 0.9.

Sequence of human Norepinephrine Transporter (NET), SLC6A2 (gene 6530) (P23975 whole entry, looked up): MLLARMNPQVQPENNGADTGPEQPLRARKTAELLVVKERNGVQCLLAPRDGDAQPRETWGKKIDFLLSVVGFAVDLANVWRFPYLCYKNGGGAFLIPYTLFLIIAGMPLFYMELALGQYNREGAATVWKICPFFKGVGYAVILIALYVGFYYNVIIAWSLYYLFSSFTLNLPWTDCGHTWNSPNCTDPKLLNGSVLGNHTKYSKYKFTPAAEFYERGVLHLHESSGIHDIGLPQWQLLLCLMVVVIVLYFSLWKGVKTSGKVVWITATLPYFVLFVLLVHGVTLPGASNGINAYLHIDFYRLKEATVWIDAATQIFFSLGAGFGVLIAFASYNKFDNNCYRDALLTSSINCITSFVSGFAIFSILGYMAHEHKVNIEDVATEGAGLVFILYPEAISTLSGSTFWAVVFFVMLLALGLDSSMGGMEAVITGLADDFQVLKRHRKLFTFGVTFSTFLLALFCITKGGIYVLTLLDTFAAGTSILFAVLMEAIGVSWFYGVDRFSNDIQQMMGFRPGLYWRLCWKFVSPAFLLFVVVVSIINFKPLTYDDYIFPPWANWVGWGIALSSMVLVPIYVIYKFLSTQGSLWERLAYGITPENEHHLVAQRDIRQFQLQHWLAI

In the first assay the target is human Dopamine Transporter (DAT), SLC6A3 (gene 6531) (UniProt Q01959). Nature of the assay: NVS_TR_hDAT: NovaScreen (NVS) Transporter Assay for human Dopamine Transporter (DAT) (AID 2283374).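 Also: activity means loss of bound radioligand signal relative to DMSO.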 Summed up: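 Cell-free radioligand displacement binding at human DAT, 1 h after dosing, with filtration and scintillation counting. Primary screen in duplicate at 25 uM, actives then in concentration series. Loss of bound signal versus DMSO scored.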
Sequence of human Dopamine Transporter (DAT), SLC6A3 (gene 6531) (Q01959 whole entry, looked up): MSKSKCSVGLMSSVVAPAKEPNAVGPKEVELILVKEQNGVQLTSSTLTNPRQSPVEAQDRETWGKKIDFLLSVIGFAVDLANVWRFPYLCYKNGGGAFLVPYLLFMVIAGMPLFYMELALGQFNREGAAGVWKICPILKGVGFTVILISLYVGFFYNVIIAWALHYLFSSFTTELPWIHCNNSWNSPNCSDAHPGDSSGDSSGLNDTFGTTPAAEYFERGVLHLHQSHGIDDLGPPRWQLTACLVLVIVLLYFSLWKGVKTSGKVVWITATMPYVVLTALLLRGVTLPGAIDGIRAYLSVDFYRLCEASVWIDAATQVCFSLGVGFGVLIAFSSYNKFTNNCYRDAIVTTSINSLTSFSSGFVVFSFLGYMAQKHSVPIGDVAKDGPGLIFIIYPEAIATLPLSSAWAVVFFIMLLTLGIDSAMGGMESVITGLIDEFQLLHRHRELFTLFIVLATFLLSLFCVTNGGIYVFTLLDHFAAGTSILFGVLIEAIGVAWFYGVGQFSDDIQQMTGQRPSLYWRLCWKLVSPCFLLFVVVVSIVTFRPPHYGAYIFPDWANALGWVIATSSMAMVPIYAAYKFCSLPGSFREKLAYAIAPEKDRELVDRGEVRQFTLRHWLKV
As usually defined, the AC50 is the concentration giving half of the maximal activity seen. Consider `CS(=O)(=O)OCCCCOS(C)(=O)=O`, for which the half-maximal activity concentration (AC50) is 25 µM (active).

Regarding `CN(c1nccc(=O)[nH]1)C1CCN(c2nc3ccccc3n2Cc2ccc(F)cc2)CC1`, the AC50 is 11.5 µM (active).

Consider `ClC(c1ccccc1)(c1ccccc1)c1ccccc1`, for which the outcome was inactive.

Take `COc1ccc(CCN2CCC(Nc3nc4ccccc4n3Cc3ccc(F)cc3)CC2)cc1`: the concentration at half-maximal activity (AC50) is 3.89 µM (active).

With `O=C1OC[C@H](Cc2cccc(O)c2)[C@H]1Cc1cccc(O)c1`, the AC50 is 0.0517 µM (active).

For the next assay, the target named is human Norepinephrine Transporter (NET), SLC6A2 (gene 6530) (UniProt P23975). Nature of the assay: NVS_TR_hNET: NovaScreen (NVS) Transporter Assay for human Norepinephrine Transporter (NET) (AID 2283377).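 As to AC50: displacement of radioligand from human NET seen as loss of scintillation signal.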 Summed up:
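Cell-free radioligand binding using CHO-derived membrane protein expressing human NET, read by filter scintillation counting 1 h after dosing; loss of signal vs DMSO. Initial duplicate screen at 25 uM, actives retested in concentration series.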
`Nc1ccc(Cl)c([N+](=O)[O-])c1`: the result was inactive.

`CC=Cc1ccc(OCC)c(O)c1`: the AC50 is 5.31 µM (active).

With `CS(=O)(=O)OCCCCOS(C)(=O)=O`, the result was inactive.

`COc1cc(Cl)c(OC)cc1N`: the concentration at half-maximal activity (AC50) is 25 µM (active).

For `NC(=S)NNC(N)=S`, the outcome was inactive.

For `COc1cccc(OC)c1O`, the compound was called inactive.

Regarding `CCCCCCCCCCCCCCCC(=O)OC/C=C(C)/C=C/C=C(C)/C=C/C1=C(C)CCCC1(C)C`, the compound was classed as inactive.

Consider `CCN(CCC#N)c1ccc(N=Nc2ccc([N+](=O)[O-])cc2)cc1`, for which the result was inactive.

For `CN(c1nccc(=O)[nH]1)C1CCN(c2nc3ccccc3n2Cc2ccc(F)cc2)CC1`, the outcome was inactive.

Regarding `C[C@@H]1CCN(C(=O)[C@H](CCCN=C(N)N)NS(=O)(=O)c2cccc3c2NC[C@H](C)C3)[C@@H](C(=O)O)C1`, the compound was called inactive.

For the compound `CC=Cc1ccc(OC)c(OC)c1`, the compound was called inactive.

In the case of `COc1ccc(CCN2CCC(Nc3nc4ccccc4n3Cc3ccc(F)cc3)CC2)cc1`, the concentration at half-maximal activity (AC50) is 2.52 µM (active).

On to `CCCC(O)C(O)CO` (centres undefined), for which the compound was classed as inactive.

For `COc1ccc(OC)c(N=Nc2c(O)ccc3ccccc23)c1`, the concentration at half-maximal activity (AC50) was 17.4 µM (active).
